This is part of a sample that, as a whole, favours compounds with a hit. Of some 79,000 tested, about 15% had one in any assay. The source made the active and inactive calls. No stated cut-off is given here; in the data, active means growth inhibition above about 70%; inactive means the rest.
Columns and labels:
[1] = NCI Yeast Anticancer Drug Screen. Data for the rad50 strain (AID 155);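 further: 0% = growth of vehicle-only cultures of the same strain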; details: S. cerevisiae rad50 strain growth inhibition, active compounds read high
In short: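 Readout: growth inhibition relative to vehicle-treated cultures. Compound exposure was carried out in a genetically defined yeast strain deficient in DNA damage repair.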

[2] = NCI Yeast Anticancer Drug Screen. Data for the mec2-1 strain (AID 157); details: S. cerevisiae mec2-1 strain, active compounds read high
In short: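 Vehicle-treated cultures served as reference for growth inhibition of compound-exposed mec2-1 yeast.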

[3] = NCI Yeast Anticancer Drug Screen. Data for the sgs1 mgt1 strain (AID 161);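 further: 0% = growth of cultures given vehicle only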; details: S. cerevisiae sgs1 mgt1 strain, active compounds read high
In short: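 Read-out: growth inhibition vs vehicle controls. Cells: mutant yeast strain deficient in DNA damage repair.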

[4] = NCI Yeast Anticancer Drug Screen. Data for the cln2 rad14 strain (AID 165);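 further: 0% = growth equal to vehicle treated cultures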; details: S. cerevisiae cln2 rad14 strain, active compounds read high
In short: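 Each compound was tested on cln2 rad14 yeast. Inhibition of growth was calculated against vehicle-exposed controls.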

[5] = NCI Yeast Anticancer Drug Screen. Data for the bub3 strain (AID 167); details: S. cerevisiae bub3 mutant strain, active compounds read high
In short: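 Readout: yeast growth inhibition, expressed relative to vehicle-only wells. The test organism is a mutant strain from a panel with lesions in DNA repair or checkpoint genes.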

[6] = NCI Yeast Anticancer Drug Screen. Data for the mlh1 rad18 strain (AID 175); details: S. cerevisiae mlh1 rad18 strain growth inhibition, active compounds read high
In short: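 Vehicle-treated cultures served as the reference for growth inhibition in a yeast strain carrying DNA damage repair alterations exposed to each compound.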

[7] = at 5.0 µM (retest, dose inferred, filed as 0.5)
[8] = at 50.0 µM (retest, dose inferred, filed as 5.0)

Measured: growth inhibition

CC1(C)CC(N(C(=O)/C=C/c2ccc([N+](=O)[O-])o2)C2CCCCC2)CC(C)(C)N1
inactive: [1]; [7] -5% | [1]; at 50.0 µM 5.6% | [2]; [7] -3% | [2]; at 50.0 µM 13.9% | [3]; [7] -2% | [3]; at 50.0 µM 40.2% | [4]; [7] -6% | [4]; at 50.0 µM 25.1% | [5]; [7] -4% | [5]; at 50.0 µM 7.95% | [6]; [7] -1%
active: [1]; [8] 97% | [2]; [8] 98% | [3]; [8] 99% | [4]; [8] 97% | [5]; [8] 99% | [6]; [8] 97% | [6]; at 50.0 µM 85%

O/N=C(/CN1CCN(c2ccccc2)CC1)c1ccccc1
inactive: [1]; [7] 1% | [1]; [8] -1% | [1]; at 50.0 µM 45.4% | [2]; [7] 0% | [2]; [8] -2% | [2]; at 50.0 µM -14.4% | [3]; [7] -4% | [3]; [8] -3% | [3]; at 50.0 µM 10.7% | [4]; [7] 2% | [4]; [8] 1% | [4]; at 50.0 µM -68.2% | [5]; [7] -2% | [5]; [8] -2% | [5]; at 50.0 µM 13.4% | [6]; [7] 1% | [6]; [8] -4% | [6]; at 50.0 µM -3.8%

O=C1NC(=O)C(c2ccccc2)(c2ccccc2)C2CC3c4[nH]c5ccccc5c4CCN3CC12 (configuration not stated)
inactive: [1]; [7] 5% | [1]; [8] 61% | [1]; at 50.0 µM 64.5% | [2]; [7] 6% | [2]; [8] 63% | [2]; at 50.0 µM 59.1% | [3]; [7] 5% | [3]; [8] 65% | [3]; at 50.0 µM 56% | [4]; [7] 6% | [4]; [8] 66% | [4]; at 50.0 µM 46.6% | [5]; [7] 6% | [5]; [8] 51% | [5]; at 50.0 µM 37.5% | [6]; [7] 1% | [6]; [8] 60%
active: [6]; at 50.0 µM 73.8%

COc1ccc(/C=C/c2ccnc3ccccc23)cc1
active: [1]; [8] 98% | [1]; at 50.0 µM 90.3% | [2]; [8] 99% | [2]; at 50.0 µM 92.2% | [3]; [8] 99% | [3]; at 50.0 µM 89.7% | [4]; [8] 96% | [4]; at 50.0 µM 89% | [5]; [8] 99% | [5]; at 50.0 µM 86.5% | [6]; [8] 98% | [6]; at 50.0 µM 86%
inactive: [1]; [7] 24% | [2]; [7] 20% | [3]; [7] 22% | [4]; [7] 25% | [5]; [7] 48% | [6]; [7] 29%

CN1C(=O)c2ccccc2C1(c1ccccc1)c1ccccc1
active: [1]; [8] 90% | [2]; [8] 96% | [3]; [8] 98% | [6]; [8] 95%
inactive: [1]; [7] 0% | [1]; at 50.0 µM 30.1% | [2]; [7] 2% | [2]; at 50.0 µM 14.8% | [3]; [7] 4% | [3]; at 50.0 µM 20.9% | [4]; [7] 13% | [4]; [8] 37% | [4]; at 50.0 µM 43.1% | [5]; [7] 5% | [5]; [8] 62% | [5]; at 50.0 µM 45.1% | [6]; [7] 15% | [6]; at 50.0 µM 56.9%

CCOC(=O)c1cc(C)c(O)c(C(=O)OCC)c1
inactive: [1]; [7] -9% | [1]; [8] 4% | [1]; at 50.0 µM -0.45% | [2]; [7] -12% | [2]; [8] -27% | [2]; at 50.0 µM 16.1% | [3]; [7] 1% | [3]; [8] 22% | [3]; at 50.0 µM 0.65% | [4]; [7] 26% | [4]; [8] 31% | [4]; at 50.0 µM 6.8% | [5]; [7] 13% | [5]; [8] 27% | [5]; at 50.0 µM 52.4% | [6]; [7] -28% | [6]; [8] -9% | [6]; at 50.0 µM -10.8%

CC(C)OC(=O)c1ccccc1C(=C1C=C(Br)C(=O)C(Br)=C1)c1cc(Br)c(O)c(Br)c1
active: [1]; [7] 85% | [1]; [8] 95% | [1]; at 50.0 µM 90.7% | [2]; [7] 88% | [2]; [8] 98% | [2]; at 50.0 µM 91.9% | [3]; [7] 70% | [3]; [8] 95% | [3]; at 50.0 µM 90.9% | [4]; [7] 96% | [4]; [8] 97% | [4]; at 50.0 µM 88.2% | [5]; [7] 94% | [5]; [8] 97% | [5]; at 50.0 µM 91% | [6]; [7] 96% | [6]; [8] 96% | [6]; at 50.0 µM 90.5%

CN(C)C=C1C(Cl)=C(C=O)CC(C=O)=C1Cl
active: [6]; at 50.0 µM 89.5%
inactive: [1]; [7] 2% | [1]; [8] 24% | [1]; at 50.0 µM 12.3% | [2]; [7] 3% | [2]; [8] 26% | [2]; at 50.0 µM 23.1% | [3]; [7] 3% | [3]; [8] 36% | [3]; at 50.0 µM 63.7% | [4]; [7] -2% | [4]; [8] 3% | [4]; at 50.0 µM 40.3% | [5]; [7] -2% | [5]; [8] 9% | [5]; at 50.0 µM 18.5% | [6]; [7] 0% | [6]; [8] -12%

O=C(C[N+]1(CCc2ccccc2)CCOCC1)c1ccc(-c2ccccc2)cc1
active: [1]; at 50.0 µM 79.3% | [2]; [8] 71% | [2]; at 50.0 µM 92.5% | [3]; [8] 93% | [3]; at 50.0 µM 96.7% | [4]; at 50.0 µM 98.4% | [5]; at 50.0 µM 92.8% | [6]; [8] 93% | [6]; at 50.0 µM 98.2%
inactive: [1]; [7] 2% | [1]; [8] 52% | [2]; [7] 19% | [3]; [7] -5% | [4]; [7] -5% | [4]; [8] 34% | [5]; [7] -2% | [5]; [8] 66% | [6]; [7] 12%

Reference: PubChem BioAssay (NCI)
